HEK293 tox: qHTS of GLP-1 Receptor Inverse Agonists: Cytotox Screen; HEK293 cAMP-luciferase reporter cells, luminescence, 24 h; Potency, µM (series often up to 38.3 µM), hits mostly inhibitors; actives 0.13% (n = 410,000);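 further: loss of luciferase light is scored as toxicity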
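Compound-treated cells are incubated 24 hr at 37 deg C under 5% CO2 after a 12 hour attachment period, then luciferase detection reagent is added and luminescence is measured following 12 min at room temperature; lowered signal indicates toxicity.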
TRPML1 ag: qHTS for Agonists of the Human Mucolipin Transient Receptor Potential 1 (TRPML1); Mucolipin-1 (Homo sapiens), Q9GZU1; TRPML1-expressing cells, Ca2+ dye fluorescence, FDSS; activation, % (test concentration not listed); actives 0.12% (n = 410,000); in the data active means activation above about 50%; inconclusive means mostly about 30% to 49%
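Kinetic FDSS Ca2+ read in Tet-induced TRPML1-DL cells (ABD Ca8 dye plus quencher, 45-90 min RT loading): baseline, then compound, then 110 s agonist window; EC80 agonist 54-4 at 4uM final added afterwards for a 110 s antagonist window.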
TRPML1 blocker: qHTS for Inhibitors of the Human Mucolipin Transient Receptor Potential 1 (TRPML1); Mucolipin-1 (Homo sapiens), Q9GZU1; TRPML1-inducible cells, Ca2+ dye fluorescence, FDSS; stronger effect = lower value; inhibition of EC80 agonist-evoked calcium signal; activity change, negative = inhibition, % (no concentration beside the values); actives 0.02% (n = 390,000); in the data active means activity change below about -50%; inconclusive means between about -30% and that limit;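 further: stimulus is agonist 54-4 at its EC80 concentration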
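TRPML1-DL cells, Tet-induced overnight (~16 h, 37 °C) at 1,500 cells/well, were loaded with Ca8 no-wash dye plus quencher for 45-90 min at room temperature. Compounds were pinned during FDSS kinetic reading; agonist 54-4 at EC80 (4 uM final) then added.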
GLP1R inv ag: qHTS of GLP-1 Receptor Inverse Agonists (Inhibition Mode). HEK293 GLP-1R CRE-luciferase, luminescence, 24 h; GLP-1R form is constitutively active. Potency, µM (doses to about 38.3 µM), hits mostly inhibitors. Glucagon-like peptide 1 receptor (Homo sapiens), P43220. actives 1.6% (n = 410,000); further: nearly all actives have a fitted effect of over 55% in size
Target sequence (P43220 whole entry, looked up): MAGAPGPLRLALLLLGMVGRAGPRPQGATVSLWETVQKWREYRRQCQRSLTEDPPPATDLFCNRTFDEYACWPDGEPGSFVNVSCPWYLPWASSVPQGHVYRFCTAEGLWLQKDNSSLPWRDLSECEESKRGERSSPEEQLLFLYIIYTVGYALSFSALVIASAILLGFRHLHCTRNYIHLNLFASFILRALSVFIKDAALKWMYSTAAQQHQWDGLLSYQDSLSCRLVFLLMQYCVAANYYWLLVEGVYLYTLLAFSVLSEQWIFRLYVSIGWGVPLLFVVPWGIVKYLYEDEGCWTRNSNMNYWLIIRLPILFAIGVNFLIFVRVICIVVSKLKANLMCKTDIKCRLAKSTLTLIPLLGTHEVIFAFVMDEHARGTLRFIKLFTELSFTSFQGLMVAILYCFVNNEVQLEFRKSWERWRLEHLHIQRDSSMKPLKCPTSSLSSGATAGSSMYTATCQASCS
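qHTS in 1536-well format: reporter HEK293 cells expressing constitutive GLP-1R activity in DMEM + 10% Nu serum, 24 hr with compounds at 37 deg C, luminescence read after 12 min with detection reagent.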
GLP-1R agonist: qHTS of GLP-1 Receptor Agonists; Glucagon-like peptide 1 receptor (Homo sapiens), P43220; HEK293 GLP-1R CRE-luciferase, luminescence, 4-6 h; cells express a hypersensitive GLP-1R form; Potency, µM (highest dose often 45.6 µM), actives largely listed as activators; actives 0.007% (n = 380,000)
Of the large screens only hits and unclear results are named; the others gave an inactive call. Most compounds without a hit are left out; they make up all but 1.8% or so of the library. Unless noted, the call rests on the fitted dose curve; in most records, active means well fitted curve in the direction sought with a large enough effect; inconclusive means small, poorly fitted or top-dose-only effect, or another doubt; inactive means no such curve, though single readings can be large; an effect the other way counts as inactive or inconclusive.

CC1COC(=O)C(NNc2ccc(Cl)c(Cl)c2)=N1 (configuration not stated)	HEK293 tox inconclusive, GLP1R inv ag 2.24µM
Cc1ccc(C(C)C)cc1-n1nnc(-c2cccc(Cc3ccc4ccccc4c3)c2)c1C(C)O (configuration not stated)	GLP1R inv ag 3.5µM
CC(C)S(=O)(=O)c1oc(-c2cccs2)nc1S(=O)(=O)c1ccc(F)cc1	HEK293 tox 10µM, GLP1R inv ag inconclusive (no result: GLP-1R agonist)
COc1ccc(NC(=O)c2cc3c(=O)n(Cc4cccs4)ccc3nc2C)c(OC)c1	none (no result: GLP-1R agonist)
Cc1ccc(/C=N/Nc2nc(N3CCCCC3)nc(N3CCCCC3)n2)o1	none
COc1cccc(N2C(=O)C(CC(=O)Nc3ccc(Cl)cc3)N(Cc3ccc4c(c3)OCO4)C2=O)c1 (configuration not stated)	GLP1R inv ag inconclusive (no result: GLP-1R agonist)
CCNC(=S)Nc1scc(-c2ccccc2)c1C(=O)OCC	HEK293 tox 10µM, GLP1R inv ag inconclusive
Cc1nn(-c2nc3ccccc3n2Cc2ccccc2)c2c1C(=O)CC(C)(C)C2	GLP1R inv ag 2.2µM
Cc1ccc2nc(SCC(=O)NC3CCCc4ccccc43)[nH]c2c1 (configuration not stated)	GLP1R inv ag 8.9µM
CN(CCCNC(=O)CSc1cc(=O)n(C)c2cc(Cl)ccc12)Cc1ccccc1	GLP1R inv ag 7.94µM
O=C(N/N=C/c1ccccc1F)c1ccccc1OCc1ccccc1	GLP1R inv ag 7.9µM
NS(=O)(=O)c1cccc(NC(=S)NC(=O)C23CC4CC(CC(C4)C2)C3)c1	GLP1R inv ag 1.26µM
CCN(CC)CCNC(=S)NC(=O)c1cn(-c2ccccc2)nc1-c1ccc(OC)cc1	HEK293 tox inconclusive, GLP1R inv ag 5µM
COC(=O)/C=C/c1ccccc1S(=O)(=O)NC(C)C	none (no result: HEK293 tox, TRPML1 blocker, GLP1R inv ag, GLP-1R agonist)
CCN(CC)C(=O)c1ccc2nc3ccccc3nc2c1	none
COc1ccc(NC(=S)N/N=C/c2ccc(F)cc2)cc1OC	HEK293 tox 5.62µM, GLP1R inv ag inconclusive

Assay outcomes deposited in PubChem by National Center for Advancing Translational Sciences (NCATS).
